Test results taken from publication PMC7862700, “An all-to-all approach to the identification of sequence-specific readers for epigenetic DNA modifications on cytosine”.

Key:
Assay in all cases: DAPPL (digital affinity profiling via proximity ligation, sequencing); 10 mM Tris-HCl pH 7.5, 50 mM NaCl, 1 mM DTT, 4% glycerol, room temperature, 30 min; GST-TFs on glutathione beads, 16-mer random dsDNA library, 0.1% formaldehyde crosslink after washing; high values mean tight binding
Settings in all cases: protein: recombinant; tags: N-terminal GST; dsDNA, one strand shown
[1] = target: T1, FLI1 (Homo sapiens, UniProt Q01543 1-452)
T1 sequence: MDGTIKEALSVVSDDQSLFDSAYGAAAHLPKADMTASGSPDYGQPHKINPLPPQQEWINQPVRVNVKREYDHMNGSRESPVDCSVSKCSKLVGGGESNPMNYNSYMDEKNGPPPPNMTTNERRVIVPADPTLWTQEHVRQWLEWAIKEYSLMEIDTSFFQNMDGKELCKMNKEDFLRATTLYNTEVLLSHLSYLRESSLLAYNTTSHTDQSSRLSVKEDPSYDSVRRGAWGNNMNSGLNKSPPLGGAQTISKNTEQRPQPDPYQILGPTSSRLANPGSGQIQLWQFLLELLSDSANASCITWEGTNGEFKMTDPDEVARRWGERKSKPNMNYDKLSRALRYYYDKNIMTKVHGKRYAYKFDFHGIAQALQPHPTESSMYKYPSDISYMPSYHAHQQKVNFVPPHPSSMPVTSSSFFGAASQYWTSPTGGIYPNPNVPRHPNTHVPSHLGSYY
Method in brief: (§1)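 Pools of DNA-barcoded human transcription factors, expressed in yeast as GST fusions on glutathione beads and combined with a tag-only sample, were incubated with 200 nmole of a 16-mer random double-stranded DNA library. Incubation took 30 min at room temperature in Tris/NaCl/DTT/glycerol buffer and was followed by washing, 0.1% formaldehyde crosslinking, proximity ligation (BsaI/T4 ligase, 1 h, 37 °C), PCR amplification and sequencing on an Illumina NextSeq500. Binding signal is the ratio of a hexamer's read frequency for a factor to its frequency for the tag-only sample.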

[2] = target: T2, ELK1 (Homo sapiens, UniProt P19419 1-428)
T2 sequence: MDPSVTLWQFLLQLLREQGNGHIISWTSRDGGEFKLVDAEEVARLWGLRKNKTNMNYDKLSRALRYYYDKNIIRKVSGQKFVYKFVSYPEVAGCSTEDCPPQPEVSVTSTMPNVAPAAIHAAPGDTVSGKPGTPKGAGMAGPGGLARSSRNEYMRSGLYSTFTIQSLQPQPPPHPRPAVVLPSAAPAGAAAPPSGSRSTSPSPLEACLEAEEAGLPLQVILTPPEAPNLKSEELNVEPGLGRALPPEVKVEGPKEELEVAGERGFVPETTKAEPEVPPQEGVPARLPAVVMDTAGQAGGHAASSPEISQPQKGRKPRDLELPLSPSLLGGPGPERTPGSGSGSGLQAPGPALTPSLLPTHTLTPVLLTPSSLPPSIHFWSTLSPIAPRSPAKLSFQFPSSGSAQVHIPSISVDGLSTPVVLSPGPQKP
Method in brief: as §1

[3] = target: T3, GABPA (Homo sapiens, UniProt Q06546 1-454)
T3 sequence: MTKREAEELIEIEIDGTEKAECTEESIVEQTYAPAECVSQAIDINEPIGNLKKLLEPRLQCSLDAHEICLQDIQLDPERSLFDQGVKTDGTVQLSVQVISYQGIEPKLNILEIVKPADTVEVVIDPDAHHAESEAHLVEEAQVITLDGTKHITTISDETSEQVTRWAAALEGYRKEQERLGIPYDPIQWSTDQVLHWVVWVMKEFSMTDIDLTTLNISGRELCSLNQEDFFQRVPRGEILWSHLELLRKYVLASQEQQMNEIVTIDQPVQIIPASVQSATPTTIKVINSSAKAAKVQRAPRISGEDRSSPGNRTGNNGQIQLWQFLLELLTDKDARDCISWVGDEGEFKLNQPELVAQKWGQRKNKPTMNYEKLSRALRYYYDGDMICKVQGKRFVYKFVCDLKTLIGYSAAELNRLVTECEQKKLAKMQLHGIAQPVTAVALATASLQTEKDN
Method in brief: as §1

[4] = target: T4, ERG (Homo sapiens, UniProt P11308 1-479)
T4 sequence: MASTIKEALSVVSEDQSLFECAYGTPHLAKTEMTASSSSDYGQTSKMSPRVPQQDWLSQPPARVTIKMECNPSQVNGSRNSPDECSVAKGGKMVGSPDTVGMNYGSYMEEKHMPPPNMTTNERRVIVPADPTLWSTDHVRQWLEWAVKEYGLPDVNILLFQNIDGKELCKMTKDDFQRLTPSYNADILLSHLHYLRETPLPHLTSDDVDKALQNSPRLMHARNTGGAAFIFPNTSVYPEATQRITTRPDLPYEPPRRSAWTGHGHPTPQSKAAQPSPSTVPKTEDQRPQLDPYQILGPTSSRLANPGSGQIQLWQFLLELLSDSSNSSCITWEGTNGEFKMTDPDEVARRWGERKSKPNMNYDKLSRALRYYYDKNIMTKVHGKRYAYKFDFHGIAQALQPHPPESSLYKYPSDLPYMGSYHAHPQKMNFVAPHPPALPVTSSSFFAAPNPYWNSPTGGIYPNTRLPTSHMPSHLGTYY
Method in brief: as §1

[5] = target: ELF1 (Homo sapiens, UniProt P32519 1-619)
Method in brief: as §1

[6] = target: T5, EHF (Homo sapiens, UniProt Q9NZC4 1-300)
T5 sequence: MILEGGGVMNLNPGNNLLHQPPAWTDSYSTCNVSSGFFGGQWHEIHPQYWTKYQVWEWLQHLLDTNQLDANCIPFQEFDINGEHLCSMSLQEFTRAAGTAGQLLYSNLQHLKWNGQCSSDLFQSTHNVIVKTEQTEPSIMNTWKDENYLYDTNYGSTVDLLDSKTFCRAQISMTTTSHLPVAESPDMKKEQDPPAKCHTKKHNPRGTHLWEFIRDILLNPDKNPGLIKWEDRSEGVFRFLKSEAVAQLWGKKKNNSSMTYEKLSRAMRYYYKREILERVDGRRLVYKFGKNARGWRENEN
Method in brief: as §1

[7] = target: SPI1 (Homo sapiens, UniProt P17947 1-270)
Method in brief: as §1

[8] = target: SPIB (Homo sapiens, UniProt Q01892 1-262)
Method in brief: as §1

[9] = target: T6, ELK3 (Homo sapiens, UniProt P41970 1-407)
T6 sequence: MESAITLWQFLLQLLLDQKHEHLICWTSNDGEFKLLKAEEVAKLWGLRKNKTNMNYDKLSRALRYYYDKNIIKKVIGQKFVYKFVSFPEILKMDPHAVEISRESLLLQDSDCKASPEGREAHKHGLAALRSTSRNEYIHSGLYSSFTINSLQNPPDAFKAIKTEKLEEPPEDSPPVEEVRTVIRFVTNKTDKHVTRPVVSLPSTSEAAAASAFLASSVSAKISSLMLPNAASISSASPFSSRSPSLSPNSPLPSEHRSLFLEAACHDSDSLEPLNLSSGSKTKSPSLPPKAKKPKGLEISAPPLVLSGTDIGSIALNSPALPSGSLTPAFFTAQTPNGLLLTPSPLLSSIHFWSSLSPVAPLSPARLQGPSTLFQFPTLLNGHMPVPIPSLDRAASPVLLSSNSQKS
Method in brief: as §1

Chain of SPIB (Q01892 whole entry): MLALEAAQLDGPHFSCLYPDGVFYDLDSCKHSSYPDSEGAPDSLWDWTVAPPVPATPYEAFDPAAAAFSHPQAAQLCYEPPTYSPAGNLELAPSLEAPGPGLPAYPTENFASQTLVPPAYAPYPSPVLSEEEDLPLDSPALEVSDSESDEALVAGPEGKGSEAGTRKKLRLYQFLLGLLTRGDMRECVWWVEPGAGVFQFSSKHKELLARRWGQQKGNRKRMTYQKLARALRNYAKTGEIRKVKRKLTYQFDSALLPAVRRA
Chain of ELF1 (P32519 whole entry): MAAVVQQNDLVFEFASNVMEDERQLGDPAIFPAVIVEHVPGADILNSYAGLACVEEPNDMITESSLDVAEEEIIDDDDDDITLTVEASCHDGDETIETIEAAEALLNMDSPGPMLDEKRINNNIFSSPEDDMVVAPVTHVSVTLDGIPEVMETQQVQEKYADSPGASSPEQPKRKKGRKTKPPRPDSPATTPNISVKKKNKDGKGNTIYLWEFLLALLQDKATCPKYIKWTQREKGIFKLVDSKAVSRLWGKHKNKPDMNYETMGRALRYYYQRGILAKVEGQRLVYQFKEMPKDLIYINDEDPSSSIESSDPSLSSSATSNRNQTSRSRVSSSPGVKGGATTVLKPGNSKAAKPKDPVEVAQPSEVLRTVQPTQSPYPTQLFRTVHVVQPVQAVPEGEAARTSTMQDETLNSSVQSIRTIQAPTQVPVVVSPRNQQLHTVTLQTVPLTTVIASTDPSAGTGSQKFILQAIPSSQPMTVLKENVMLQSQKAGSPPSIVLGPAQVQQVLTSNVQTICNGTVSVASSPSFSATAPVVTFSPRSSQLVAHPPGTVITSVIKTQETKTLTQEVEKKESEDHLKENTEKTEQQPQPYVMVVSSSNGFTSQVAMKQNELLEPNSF

With TACTCA as the sequence, how does the binding signal [1] read?
Its binding signal is 1.14 fold enrichment (6-mer frequency, TF over GST control).

What about the binding signal [2] of the same sequence?
Its binding signal is 1.24 fold enrichment (6-mer frequency, TF over GST control).

And the binding signal [3]?
Its binding signal is 1.2 fold enrichment (6-mer frequency, TF over GST control).

What about the binding signal [4] of the same sequence?
The binding signal was 1.19 fold enrichment (6-mer frequency, TF over GST control).

What about the binding signal [5] of the same sequence?
Its binding signal is 1.19 fold enrichment (6-mer frequency, TF over GST control).

And the binding signal [6]?
The binding signal was 1.3 fold enrichment (6-mer frequency, TF over GST control).

And the binding signal [7]?
Its binding signal is 1.14 fold enrichment (6-mer frequency, TF over GST control).

And the binding signal [8]?
Its binding signal is 1.36 fold enrichment (6-mer frequency, TF over GST control).

What about the binding signal [9] of the same sequence?
The binding signal was 1.2 fold enrichment (6-mer frequency, TF over GST control).
